Data reported in PubChem BioAssay AID1159580 (chemical genetic matrix, 2015).
Screen size: about 5,500 compounds; about 2,000 (36%) were called active. Roughly 18% stayed inconclusive and do not appear here. Rule as the data show it: active = normalized growth mostly below about 0.91 (no sharp cut-off); inconclusive = no clear call, values can overlap the other calls; inactive = mostly above about 0.92. This is one part of the list.

Assay: chemical genetic growth profiling, strain panel (AID 1159580);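 also: tested at 20 µM; growth read once vehicle control cultures reached saturation at 30 °C; 1 = growth at the plate median or of vehicle wells; lower values mean less growth of the strain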
Details: S. cerevisiae deletion strains, growth OD

Measured: normalized growth

NC(C(=O)O)c1cc(=O)[nH]o1 (centres undefined)
inactive: locus YAL013W, strain DEP1, hits give low values 1.02 | locus YAL040C, strain CLN3, hits give low values 1.01 | locus YCL061C, strain MRC1 (second series), hits give low values 1 | locus YDR150W, strain NUM1, hits give low values 1 | locus YDR363W, strain ESC2, hits give low values 1.04 | locus YER002W, strain NOP16, hits give low values 1.01 | locus YGR229C, strain SMI1, hits give low values 1.04 | locus YMR263W, strain SAP30, hits give low values 1 | locus YMR307W, strain GAS1, hits give low values 1.01 | locus YNL153C, strain GIM3, hits give low values 1.04 | locus YNL175C, strain NOP13, hits give low values 1.02 | locus YNL197C, strain WHI3, hits give low values 0.999 | locus YNL224C, strain SQS1, hits give low values 0.996 | locus YOR083W, strain WHI5 (second series), hits give low values 1.01
